Experimental data published in ChEMBL document CHEMBL2218924, “A broad activity screen in support of a chemogenomic map for kinase signalling research and drug discovery” (Biochem J, 2013).

Tests used:
[1] = biological target: Tyrosine-protein kinase ABL1 (Homo sapiens) (UniProt P00519); settings: at 1 µM
[2] = biological target: Tyrosine-protein kinase ABL1 (Homo sapiens) (UniProt P00519); settings: at 10 µM
[3] = biological target: Tyrosine-protein kinase ABL2 (Homo sapiens) (UniProt P42684); settings: at 1 µM
[4] = biological target: Tyrosine-protein kinase ABL2 (Homo sapiens) (UniProt P42684); settings: at 10 µM
[5] = biological target: T1, Aurora kinase A (Homo sapiens) (UniProt O14965); settings: at 1 µM
T1 sequence (whole entry): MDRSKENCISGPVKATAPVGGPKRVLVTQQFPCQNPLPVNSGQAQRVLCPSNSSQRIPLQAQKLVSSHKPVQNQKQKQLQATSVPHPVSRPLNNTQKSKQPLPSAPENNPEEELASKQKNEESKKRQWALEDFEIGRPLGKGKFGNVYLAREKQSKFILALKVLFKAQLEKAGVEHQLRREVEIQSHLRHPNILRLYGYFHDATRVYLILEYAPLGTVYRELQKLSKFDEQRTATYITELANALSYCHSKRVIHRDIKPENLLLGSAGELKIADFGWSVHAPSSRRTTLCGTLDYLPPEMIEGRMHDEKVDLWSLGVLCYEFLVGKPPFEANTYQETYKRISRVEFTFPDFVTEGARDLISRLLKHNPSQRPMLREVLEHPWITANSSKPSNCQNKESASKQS

[6] = biological target: T1, Aurora kinase A (Homo sapiens); settings: at 10 µM
[7] = biological target: Aurora kinase B (Homo sapiens) (UniProt Q96GD4); settings: at 1 µM
[8] = biological target: Aurora kinase B (Homo sapiens) (UniProt Q96GD4); settings: at 10 µM
[9] = biological target: T2, Protein kinase C zeta type (Homo sapiens) (UniProt Q05513); settings: at 1 µM
T2 sequence (whole entry): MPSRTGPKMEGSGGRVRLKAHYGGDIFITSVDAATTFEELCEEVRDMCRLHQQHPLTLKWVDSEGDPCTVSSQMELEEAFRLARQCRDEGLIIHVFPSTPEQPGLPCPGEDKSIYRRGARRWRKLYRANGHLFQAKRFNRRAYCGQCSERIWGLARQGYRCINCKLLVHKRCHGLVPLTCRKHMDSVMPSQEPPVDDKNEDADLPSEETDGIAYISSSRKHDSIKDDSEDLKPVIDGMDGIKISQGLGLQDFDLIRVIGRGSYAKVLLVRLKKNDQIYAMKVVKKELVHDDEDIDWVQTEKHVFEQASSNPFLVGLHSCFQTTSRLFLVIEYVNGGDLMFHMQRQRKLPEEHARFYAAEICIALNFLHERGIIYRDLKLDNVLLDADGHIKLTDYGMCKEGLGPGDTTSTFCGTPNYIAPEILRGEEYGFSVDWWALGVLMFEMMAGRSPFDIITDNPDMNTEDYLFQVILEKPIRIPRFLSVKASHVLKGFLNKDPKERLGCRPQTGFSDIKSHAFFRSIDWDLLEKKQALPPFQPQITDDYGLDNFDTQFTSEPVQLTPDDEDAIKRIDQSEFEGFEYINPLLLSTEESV

[10] = biological target: T3, Mitogen-activated protein kinase kinase kinase 5 (Homo sapiens) (UniProt Q99683); settings: at 10 µM
T3 sequence (whole entry): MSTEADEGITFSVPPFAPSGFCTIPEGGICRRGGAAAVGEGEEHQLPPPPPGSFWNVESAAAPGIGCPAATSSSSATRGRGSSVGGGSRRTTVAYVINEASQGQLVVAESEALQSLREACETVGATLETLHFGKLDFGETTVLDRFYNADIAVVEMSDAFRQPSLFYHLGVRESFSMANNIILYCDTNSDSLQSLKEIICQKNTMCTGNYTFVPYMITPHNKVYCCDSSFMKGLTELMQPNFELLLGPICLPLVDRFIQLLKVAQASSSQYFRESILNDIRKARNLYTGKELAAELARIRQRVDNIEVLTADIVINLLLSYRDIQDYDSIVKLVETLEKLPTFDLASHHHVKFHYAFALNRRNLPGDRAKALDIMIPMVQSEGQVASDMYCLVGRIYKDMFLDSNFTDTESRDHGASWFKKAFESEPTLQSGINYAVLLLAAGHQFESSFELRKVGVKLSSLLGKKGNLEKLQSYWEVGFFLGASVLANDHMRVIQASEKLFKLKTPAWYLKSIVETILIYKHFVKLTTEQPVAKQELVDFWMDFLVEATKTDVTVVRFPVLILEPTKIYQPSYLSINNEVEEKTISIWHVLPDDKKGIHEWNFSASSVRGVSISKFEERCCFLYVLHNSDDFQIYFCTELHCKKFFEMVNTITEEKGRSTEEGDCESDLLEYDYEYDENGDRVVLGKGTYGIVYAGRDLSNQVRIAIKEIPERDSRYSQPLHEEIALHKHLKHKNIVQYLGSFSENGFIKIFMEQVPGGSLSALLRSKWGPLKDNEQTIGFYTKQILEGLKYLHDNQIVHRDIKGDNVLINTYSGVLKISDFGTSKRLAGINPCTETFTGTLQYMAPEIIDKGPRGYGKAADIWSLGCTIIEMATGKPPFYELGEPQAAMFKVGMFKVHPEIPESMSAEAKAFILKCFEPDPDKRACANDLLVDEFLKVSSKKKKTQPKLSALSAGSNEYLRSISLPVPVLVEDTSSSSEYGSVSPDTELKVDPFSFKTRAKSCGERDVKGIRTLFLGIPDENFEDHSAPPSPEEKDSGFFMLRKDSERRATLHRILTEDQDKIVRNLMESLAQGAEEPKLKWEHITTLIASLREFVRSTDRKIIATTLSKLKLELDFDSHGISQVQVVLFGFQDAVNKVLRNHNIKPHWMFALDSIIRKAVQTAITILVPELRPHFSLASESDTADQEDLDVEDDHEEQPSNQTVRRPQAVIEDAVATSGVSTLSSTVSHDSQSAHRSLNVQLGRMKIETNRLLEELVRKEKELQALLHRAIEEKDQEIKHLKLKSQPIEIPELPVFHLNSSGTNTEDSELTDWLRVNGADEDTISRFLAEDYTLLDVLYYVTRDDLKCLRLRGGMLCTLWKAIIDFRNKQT

Chain of Aurora kinase B (Homo sapiens) (Q96GD4 whole entry): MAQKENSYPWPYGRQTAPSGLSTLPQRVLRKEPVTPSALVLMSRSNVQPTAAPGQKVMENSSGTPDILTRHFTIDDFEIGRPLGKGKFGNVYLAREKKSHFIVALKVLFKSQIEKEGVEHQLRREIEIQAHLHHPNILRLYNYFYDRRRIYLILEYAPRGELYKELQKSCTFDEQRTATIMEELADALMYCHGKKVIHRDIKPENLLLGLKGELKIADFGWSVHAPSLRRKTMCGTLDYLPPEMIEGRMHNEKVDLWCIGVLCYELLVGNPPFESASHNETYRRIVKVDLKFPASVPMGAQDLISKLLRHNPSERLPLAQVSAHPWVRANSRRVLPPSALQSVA
Chain of Tyrosine-protein kinase ABL1 (Homo sapiens) (P00519 whole entry): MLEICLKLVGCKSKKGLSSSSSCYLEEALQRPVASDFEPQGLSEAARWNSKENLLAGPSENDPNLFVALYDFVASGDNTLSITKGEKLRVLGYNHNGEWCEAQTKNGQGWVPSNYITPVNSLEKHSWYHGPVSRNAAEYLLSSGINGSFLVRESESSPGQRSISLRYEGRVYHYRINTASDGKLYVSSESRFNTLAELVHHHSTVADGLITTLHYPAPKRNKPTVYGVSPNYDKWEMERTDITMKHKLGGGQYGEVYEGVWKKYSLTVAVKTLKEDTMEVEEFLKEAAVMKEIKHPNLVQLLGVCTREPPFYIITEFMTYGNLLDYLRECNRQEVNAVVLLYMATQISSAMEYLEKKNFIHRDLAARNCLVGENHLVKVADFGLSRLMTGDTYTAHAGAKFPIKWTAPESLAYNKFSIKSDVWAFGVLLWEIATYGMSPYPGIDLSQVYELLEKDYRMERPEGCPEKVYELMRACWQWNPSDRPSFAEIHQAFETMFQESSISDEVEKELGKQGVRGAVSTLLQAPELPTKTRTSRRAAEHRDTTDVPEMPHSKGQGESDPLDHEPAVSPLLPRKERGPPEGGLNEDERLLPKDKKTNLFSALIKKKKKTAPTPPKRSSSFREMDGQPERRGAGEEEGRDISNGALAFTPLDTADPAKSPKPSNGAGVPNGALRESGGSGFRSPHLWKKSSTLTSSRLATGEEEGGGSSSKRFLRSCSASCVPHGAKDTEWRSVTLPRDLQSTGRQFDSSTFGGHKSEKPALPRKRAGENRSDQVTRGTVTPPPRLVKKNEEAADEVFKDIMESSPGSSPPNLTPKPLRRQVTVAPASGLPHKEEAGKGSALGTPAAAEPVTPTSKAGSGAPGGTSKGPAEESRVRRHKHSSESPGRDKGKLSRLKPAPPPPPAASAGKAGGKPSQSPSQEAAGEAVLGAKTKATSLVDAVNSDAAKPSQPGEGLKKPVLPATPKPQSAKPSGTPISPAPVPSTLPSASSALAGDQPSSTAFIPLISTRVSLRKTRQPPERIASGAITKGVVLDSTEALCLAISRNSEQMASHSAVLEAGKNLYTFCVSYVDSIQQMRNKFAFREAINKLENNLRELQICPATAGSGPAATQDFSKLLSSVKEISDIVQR
Chain of Tyrosine-protein kinase ABL2 (Homo sapiens) (P42684 whole entry): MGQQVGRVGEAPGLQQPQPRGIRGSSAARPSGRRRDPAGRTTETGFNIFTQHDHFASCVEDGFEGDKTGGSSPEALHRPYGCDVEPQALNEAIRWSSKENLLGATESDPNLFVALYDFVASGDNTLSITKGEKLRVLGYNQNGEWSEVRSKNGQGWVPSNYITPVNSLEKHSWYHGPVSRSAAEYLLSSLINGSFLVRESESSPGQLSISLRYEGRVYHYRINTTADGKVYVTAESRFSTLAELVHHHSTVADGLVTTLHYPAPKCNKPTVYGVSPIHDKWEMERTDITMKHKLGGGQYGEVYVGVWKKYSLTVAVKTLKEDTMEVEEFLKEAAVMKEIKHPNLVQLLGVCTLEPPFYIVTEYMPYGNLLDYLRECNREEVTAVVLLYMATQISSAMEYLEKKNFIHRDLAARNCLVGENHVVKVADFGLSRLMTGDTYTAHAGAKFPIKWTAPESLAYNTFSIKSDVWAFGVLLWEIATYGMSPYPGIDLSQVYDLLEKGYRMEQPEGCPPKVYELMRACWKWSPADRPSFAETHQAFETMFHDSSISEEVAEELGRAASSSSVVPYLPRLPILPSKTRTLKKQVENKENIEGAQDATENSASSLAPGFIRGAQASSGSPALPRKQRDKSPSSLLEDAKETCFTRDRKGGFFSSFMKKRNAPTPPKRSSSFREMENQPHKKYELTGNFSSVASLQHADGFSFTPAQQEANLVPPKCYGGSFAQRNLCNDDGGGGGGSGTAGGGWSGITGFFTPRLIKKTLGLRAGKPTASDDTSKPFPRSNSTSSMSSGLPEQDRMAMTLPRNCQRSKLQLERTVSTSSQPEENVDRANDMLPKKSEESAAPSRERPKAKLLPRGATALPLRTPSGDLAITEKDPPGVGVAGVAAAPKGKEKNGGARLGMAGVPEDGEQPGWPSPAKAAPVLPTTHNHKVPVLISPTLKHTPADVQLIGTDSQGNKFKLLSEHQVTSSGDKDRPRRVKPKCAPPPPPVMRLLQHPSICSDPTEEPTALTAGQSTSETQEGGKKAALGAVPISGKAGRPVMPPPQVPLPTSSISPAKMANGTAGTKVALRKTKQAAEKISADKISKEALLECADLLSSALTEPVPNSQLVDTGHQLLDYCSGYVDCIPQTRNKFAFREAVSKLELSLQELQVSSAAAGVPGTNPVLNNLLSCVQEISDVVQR

Row | SMILES | residual activity [1] [%] | residual activity [2] [%] | residual activity [3] [%] | residual activity [4] [%] | residual activity [5] [%] | residual activity [6] [%] | residual activity [7] [%] | residual activity [8] [%] | residual activity [9] | residual activity [10] [%]
1 | COc1ccc2c(c[n+](C)c3c4cc5c(cc4ccc23)OCO5)c1OC | 85 | 97 | 92 | 82 | 83 | 75 | 130 | 60 | – | –
2 | COC(=O)[C@@]1(O)C[C@H]2O[C@]1(C)n1c3ccccc3c3c4c(c5c6ccccc6n2c5c31)C(=O)NC4 | 80 | 51 | 79 | 35 | 2 | -1 | 0 | 0 | 52% (inactive) | 0
3 | O=C1c2ccccc2-c2nc3nnnn3nc21 | 107 | 112 | – | 113 | 71 | – | – | – | 113% (inactive) | 143
4 | COc1cc(OC)c(/C=C2\C(=O)Nc3ccccc32)c(OC)c1 | 104 | 85 | 123 | 77 | 107 | 107 | 59 | 48 | – | 90
5 | O=C1NC(=O)c2c1c1c3ccccc3n3c1c1c2c2ccccc2n1C1CCC3O1 | – | – | – | – | 95 | 88 | 2 | 4 | – | 60
6 | CC(C)(C)c1cc(C=C(C#N)C#N)cc(Br)c1O | 80 | 4 | – | 51 | 104 | 122 | 108 | 45 | 99% (inactive) | 109
7 | c1cc(-c2cnn3cc(-c4ccc(OCCN5CCCCC5)cc4)cnc23)ccn1 | 4 | -4 | 12 | 1 | 64 | 48 | 18 | 2 | – | 84
8 | C[S+]([O-])c1ccc(-c2nc(-c3ccc(F)cc3)c(-c3ccncc3)[nH]2)cc1 (stereo not drawn) | – | 72 | – | 55 | 117 | 118 | 102 | 80 | 108% (inactive) | 105
9 | O=C1Nc2ccc3ncsc3c2/C1=C/c1c[nH]cn1 | 66 | 20 | 82 | 33 | 0 | -2 | 2 | 0 | 86% (inactive) | 7
10 | CCc1nc(-c2ccc(OC)cc2)[nH]c1-c1ccncc1 | – | – | 104 | 75 | – | – | 67 | 62 | 105% (inactive) | –
11 | COc1ccc2c(c1)/C(=C/c1cnc[nH]1)C(=O)N2 | – | – | – | 47 | 42 | 2 | 21 | 0 | – | 41
12 | O=c1[nH]c2ccccc2n1C1CCN(Cc2ccc(-c3nc4cc5[nH]cnc5cc4nc3-c3ccccc3)cc2)CC1 | 114 | 137 | 117 | 89 | 70 | 92 | 116 | 77 | 109% (inactive) | 96
13 | N/C(=N\[N+](=O)[O-])N/N=C\c1ccc(-c2cccc([N+](=O)[O-])c2)o1 | – | – | 96 | 83 | – | – | 80 | 53 | – | 86
14 | O=[N+]([O-])/C=C/c1ccc2c(c1)OCO2 | 96 | 86 | 104 | 92 | 99 | 109 | 108 | 90 | 93% (inactive) | 90
15 | COc1cc2ncnc(Nc3ccc(OCc4ccccc4)cc3)c2cc1OC | 93 | 111 | 103 | 96 | 41 | 38 | 6 | 3 | 101% (inactive) | 92
16 | CCn1cnc2c(Nc3cccc(Cl)c3)nc(N[C@@H]3CCCC[C@@H]3N)nc21 | 95 | 40 | 62 | 13 | 85 | 68 | 21 | 1 | – | 89
17 | CC(C)[C@H](CO)Nc1nc(Nc2cccc(Cl)c2)c2ncn(C(C)C)c2n1 | 62 | 14 | 22 | 1 | – | 72 | 72 | 17 | 101% (inactive) | 96
